# Experimental data taken from PubChem BioAssay AID624267 (The Scripps Research Institute Molecular Screening Center, 2012).
# Among all 360,000 compounds or so, about 1,400 (0.39%) were called active. Only a selection was taken, and actives are over-represented in it overall. Values without a mark were called inactive. No stated cut-off is given here; in the data, active means inhibition above about 21%; inactive means the rest.
# Target: Receptor-interacting serine/threonine-protein kinase 2 (Homo sapiens) (UniProt O43353)
# Sequence (O43353 whole entry, looked up): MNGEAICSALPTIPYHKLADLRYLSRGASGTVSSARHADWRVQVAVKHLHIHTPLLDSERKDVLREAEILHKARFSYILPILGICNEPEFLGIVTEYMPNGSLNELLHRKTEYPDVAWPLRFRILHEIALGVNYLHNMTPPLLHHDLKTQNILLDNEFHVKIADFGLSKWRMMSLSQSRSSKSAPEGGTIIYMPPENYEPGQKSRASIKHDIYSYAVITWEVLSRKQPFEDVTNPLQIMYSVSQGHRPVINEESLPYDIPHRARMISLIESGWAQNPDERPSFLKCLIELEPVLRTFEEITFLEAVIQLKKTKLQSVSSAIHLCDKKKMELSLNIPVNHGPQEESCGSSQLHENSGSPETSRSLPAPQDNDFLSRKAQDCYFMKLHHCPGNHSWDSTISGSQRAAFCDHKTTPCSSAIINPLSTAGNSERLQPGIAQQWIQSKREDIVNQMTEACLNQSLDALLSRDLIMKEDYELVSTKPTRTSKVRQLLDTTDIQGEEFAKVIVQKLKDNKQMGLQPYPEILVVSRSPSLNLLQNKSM
# Assay: inhibitors of RIPK2 association with NOD2 – fluorescence, CHO cells, BLA complementation, primary screen (AID 624267);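 further: 0% = vehicle only and 100% = reference blocker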
# Conditions: CHO BLA complementation NOD2-RIPK2, CCF4 ratio; at 4.98 µM; hits give high values
row,SMILES,inhibition
1,CC(=NCc1ccc2c(c1)OCO2)c1c(O)[nH]c(=O)[nH]c1=O,4.27%
2,CC[C@H]1CC2CN3CCc4c([nH]c5ccccc45)C(C(=O)OC)(C2)C13 (stereo not given in full),-13.6%
3,CC(=O)OC1C2(CC3N4C(=O)C5(CO)SSC4(CC31O)C(=O)N5C)OC(C)C(C)(C)C2=O (stereo not given),63.9% (active)
4,CCOC(=O)[C@]12Cc3ccccc3[C@H]1N(C1CCCCC1)C(=O)c1cc(OC)ccc12,43.5% (active)
5,CCOC(=O)[C@]12Cc3cc(OC)ccc3[C@H]1N(C(C)C)C(=O)c1ccccc12,-1.01%
6,CNCC(O)c1cc(F)c(OCc2ccccc2)c(OCc2ccccc2)c1F (stereo not given),-9.31%
7,CN(C)CC1Oc2ccccc2OC1(O)c1ccccc1 (stereo not given),54.1% (active)
8,COc1ccccc1NC(=O)N1C[C@@H]2C[C@@H](C1)c1cccc(=O)n1C2,-9.61%
9,CC(C(=O)Nc1ccc(Cl)cc1Cl)N1CC=C(c2ccccc2)CC1 (stereo not given),-16.5%
10,c1ccc(CCNC2CCCCCC2)cc1,-21.6%
11,CCOC(=O)c1cccc(C2=C(CNC(=O)c3ccncc3)[C@H]3CC[C@@H](C2)N3Cc2ccccc2)c1,-12.2%
12,COC(=O)C1=C(c2ccc(Cl)c(C(F)(F)F)c2)C[C@@H]2CC[C@H]1N2C(=O)NC1CC1,-1.54%
13,Cc1ccc2c(c1)C1CN(C)CCC1N2C(=O)Cn1nnc(-c2ccccc2F)n1 (stereo not given),-3.9%
14,COc1cc(OC)cc(C2(C#N)CCN(C)CC2)c1,-12.2%
15,CCN1CCN(Cc2cc(OC)c3c(c2)OCO3)CC1,-5.64%
